Each structure is given as a SMILES string. Values joined by “and” are separate entries in the source; they are usually repeats but may differ in a detail not shown here. Identical values can stand only once. Records with an inconclusive call do not appear. Entries that show only a call come without a potency. More than one record can exist for a structure, and the calls need not agree. Active and inactive are the calls of the source. The call rests on the fitted dose curve; in most records, active means well fitted cell-killing curve with a large enough effect in the repeat runs; inconclusive means weak or mixed curves, or effect the other way; inactive means no such curve, though single readings can be large or run the other way.
Potency means the concentration at half of the fitted maximal effect.

This test can be described thus: qHTS assay to identify small molecule agonists of the farnesoid-X-receptor (FXR) signaling pathway - cell viability counter screen (AID 743218). Further: nearly all actives have a fitted effect of over 45% in size. The note with it: FXR-bla HEK293T viability, CellTiter-Glo luminescence, 16 h; series mostly up to 62.6 µM; viability change, negative = cytotoxic: at the top concentration. An excerpt: U.S. Tox21 Program National Center for Advancing Translational Sciences [NCATS] NIH Chemical Genomics Center [NCGC] U.S. Environmental Protection Agency [EPA] National Institutes of Environmental Health Sciences [NIEHS] National Toxicology Program [NTP] U.S. Food and Drug Administration [FDA] Tox21 Assay Overview: The farnesoid-X-receptor (FXR), a nuclear hormone receptor, is highly expressed in liver, intestine, kidney and adrenal cortex. Natural ligands of FXR are the bile acids (Cholic acid, Chenodeoxy cholic acid etc). FXR is an important regulator of diverse metabolic pathways, including the bile acid homeostasis, lipid and glucose metabolisms. FXR regulates the expression of target genes by binding either as a monomer or as a heterodimer with the retinoid X receptor (RXR). Numerous studies have reported that FXR exerts protective function during cholestasis, diabetes, liver regeneration, and cancer. To identify compounds that activate FXR signaling, GeneBLAzer FXR-UAS-bla HEK 293T cell line (Invitrogen, Carlsbad, CA) containing a beta-lactamase reporter gene under the control of a UAS response element was used to screen the Tox21 10K compound library. The cytotoxicity of the Tox21 compound library against the FXR-bla cell line was tested in parallel by measuring the cell viability using CellTiter-Glo assay in the same wells.
Tox21 Assay Protocol Summary: FXR-bla cells were dispensed at 5000 cells/5uL/well in 1536-well black wall/clear bottom plates using a Multidrop Combi (Thermo Fisher Scientific, Waltham, MA) dispenser. After the assay plates were incubated at 37 C and 5% CO2 for 5 h, 23 nL of compounds dissolved in DMSO, positive controls or DMSO only was transferred to the assay plate by a Pintool station (Kalypsys, San Diego, CA). The assay plates were incubated at 37C for 16 h. After 1 uL of LiveBLAzerTM B/G FRET substrate was added using a Bioraptr Flying Reagent Dispenser (FRD) workstation (Beckman Coulter, Indianapolis, IN), the plates were incubated at room temperature for 2 h, and fluorescence intensity was measured by an Envision plate reader (PerkinElmer, Shelton, CT). For cell viability readout that measures cytotoxicity, 4uL/well of CellTiter-Glo reagent was added into the assay plates using a Bioraptr FRD. After 30 min incubation at room temperature, the luminescence intensity in the plates was measured using a ViewLux plate reader (PerkinElmer).
In the case of `C=CC(=O)OCC(CC)(COC(=O)C=C)COC(=O)C=C`, the Potency result is “inactive and 13.8 µM (active)”. `Cc1ccc(N=CN(C)C=Nc2ccc(C)cc2C)c(C)c1`: the “viability change, negative = cytotoxic” value is -5.7% (inactive). As to `CCOS(=O)(=O)OCC`, the Potency entry is “inactive”. In the case of `CC(C)(C#N)N=NC(C)(C)C#N`, the Potency entry is “inactive”. With `O=C(O)CF`, the Potency entry is “inactive”.

For `NC(=O)CN1CCCC1=O`, the Potency result is “inactive”. For `COc1ccc(CO)cc1`, the Potency entry is “inactive”.

Regarding `Clc1ccccc1-c1nnc(-c2ccccc2Cl)nn1`, the Potency entry was “inactive”. `C=CC(Cl)CCl` (stereo not given): the Potency result is “inactive”. On to `CC(C)(O)C#N`, for which the Potency entry is “inactive”. For the compound `O=C(O)c1nn(Cc2ccc(Cl)cc2Cl)c2ccccc12`, the “viability change, negative = cytotoxic” value was 0.64% (inactive).

Regarding `[CH3][Sn]([Cl])([Cl])[Cl]`, the “viability change, negative = cytotoxic” value was 19.7% (inactive).

Regarding `CCCCCCCC[N+](C)(CCCCCCCC)CCCCCCCC`, the Potency is 7.75 µM (active) and 2.19 µM (active) and 7.76 µM (active). Take `CCNc1nc(Cl)nc(NC(C)(C)C#N)n1`: the Potency result was “inactive”. With `OCCOCCO`, the Potency entry was “inactive”. As to `C[C@]12CCC(=O)C=C1CC[C@@H]1[C@@H]2CC[C@@]2(C)[C@H]1CC[C@]2(C)O`, the “viability change, negative = cytotoxic” value was -8.17% (inactive).

In the case of `COP(=O)(NC(C)=O)SC` (stereo not given), the “viability change, negative = cytotoxic” value is 2.04% (inactive).

Turning to `CNC(=O)Oc1cccc2c1OC(C)(C)C2`, the Potency result was “inactive”. The same measure, in the same setting: the same measure for `Nc1ccc2ccccc2c1`: “inactive”; for `N#CC(c1ccccc1)c1ccccc1`: “inactive”; for `CN(C)P(=O)(N(C)C)N(C)C`: “inactive”. On the same count and under the same terms, with `ClC(Cl)(Cl)Br` the entry was “inactive”; with `O=NN(c1ccccc1)c1ccccc1`, “inactive”. Still for that read-out and setting: with `CC[n+]1c(-c2ccccc2)c2cc(N)ccc2c2ccc(N)cc21` the figure was 614 nM (active); with `CCCCOCCOC(C)=O`, “inactive”. On to `CCCCCCCCCCCCCl`, for which the “viability change, negative = cytotoxic” value is -24.7% (inactive). For the compound `CC(C)CON=O`, the Potency entry was “inactive”.

As for `CS(=O)(=O)NC(=O)c1cc(Oc2ccc(C(F)(F)F)cc2Cl)ccc1[N+](=O)[O-]`, the Potency result was “inactive”. As for `Clc1cccc(C(Cl)(Cl)Cl)n1`, the Potency result is “inactive”. `Cn1c(-c2ccccc2)cc(-c2ccccc2)[n+]1C`: the Potency entry was “inactive”. On the same count and under the same terms, the same measure for `C[C@]12CC[C@H]3[C@@H](CCC4=CC(=O)CC[C@@H]43)[C@@H]1CC[C@@H]2O`: “inactive”; for `ClC(Cl)=C(Cl)C(Cl)=C(Cl)Cl`: “inactive”. Same read-out and setting: with `COc1ccc(C=O)cc1OC` the entry was “inactive”; with `O=NN1CCOCC1`, “inactive”; with `N#Cc1c(Cl)c(Cl)c(Cl)c(C#N)c1Cl`, 21.5 µM (active) and 15.5 µM (active). Take `CCC[CH2][Sn]([Cl])([CH2]CCC)[CH2]CCC`: the Potency is 873 nM (active) and 1.23 µM (active).

Consider `Cl`, for which the Potency entry was “inactive”. Take `Oc1ccc(Cl)cc1Cc1ccccc1`: the Potency was 60.5 µM (active) and inactive. The same measure, in the same setting: the same measure for `CCN(CC)C(=O)C(C)Oc1cccc2ccccc12` (stereo not given): “inactive”. Take `CCOP(=O)(OCC)OCC`: the Potency result is “inactive”.

These data come from PubChem BioAssay (Tox21).
